Results reported in PubChem BioAssay AID1159580 (chemical genetic matrix, 2015).
The campaign covered roughly 5,500 compounds. About 2,000 (36%) were called active. Not shown: some 18% with an inconclusive outcome. Rule as the data show it: active = normalized growth mostly below about 0.91 (no sharp cut-off); inconclusive = no clear call, values can overlap the other calls; inactive = mostly above about 0.92. The list shows a part of the results.

Assay: chemical genetic growth profiling, strain panel (AID 1159580);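 also: tested at 20 µM; growth read once vehicle control cultures reached saturation at 30 °C; 1 = growth at the plate median or of vehicle wells; lower values mean less growth of the strain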
Conditions: growth OD
[1] = S. cerevisiae deletion strains, locus YHR030C, strain SLT2, stronger effect = lower value
[2] = S. cerevisiae deletion strains, locus YJL095W, strain BCK1, stronger effect = lower value

Measured: normalized growth

OC[C@H]1O[C@H](OCCCc2ccc(O)cc2)[C@H](O)[C@@H](O)[C@@H]1O
inactive: [1] 0.97 | S. cerevisiae deletion strains, locus YHR079C, strain IRE1, stronger effect = lower value 0.993 | [2] 1 | S. cerevisiae deletion strains, locus YJR066W, strain TOR1, stronger effect = lower value 0.93 | S. cerevisiae deletion strains, locus YLR113W, strain HOG1, stronger effect = lower value 0.979 | S. cerevisiae deletion strains, locus YNL183C, strain NPR1, stronger effect = lower value 0.933 | S. cerevisiae deletion strains, locus YOR231W, strain MKK1, stronger effect = lower value 0.975 | S. cerevisiae deletion strains, locus YPL256C, strain CLN2, stronger effect = lower value 0.968

NCCc1cccc(O)c1
inactive: S. cerevisiae deletion strains, locus YAL013W, strain DEP1, stronger effect = lower value 1.01 | S. cerevisiae deletion strains, locus YBR021W, strain FUR4, stronger effect = lower value 0.972 | S. cerevisiae deletion strains, locus YBR229C, strain ROT2, stronger effect = lower value 0.983 | S. cerevisiae deletion strains, locus YCL029C, strain bik1, stronger effect = lower value 0.981 | S. cerevisiae deletion strains, locus YDL035C, strain GPR1, stronger effect = lower value 1.01 | S. cerevisiae deletion strains, locus YDL074C, strain BRE1, stronger effect = lower value 1.01 | S. cerevisiae deletion strains, locus YDL101C, strain DUN1, stronger effect = lower value 0.985 | S. cerevisiae deletion strains, locus YDL134C, strain PPH21, stronger effect = lower value 0.984 | S. cerevisiae deletion strains, locus YDL185W, strain tfp1, stronger effect = lower value 0.989 | S. cerevisiae deletion strains, locus YDL192W, strain arf1, stronger effect = lower value 0.979 | S. cerevisiae deletion strains, locus YDR101C, strain arx1, stronger effect = lower value 0.985 | S. cerevisiae deletion strains, locus YDR150W, strain NUM1, stronger effect = lower value 1 | S. cerevisiae deletion strains, locus YDR162C, strain NBP2, stronger effect = lower value 0.996 | S. cerevisiae deletion strains, locus YDR318W, strain mcm21, stronger effect = lower value 0.983 | S. cerevisiae deletion strains, locus YDR388W, stronger effect = lower value 0.981 | S. cerevisiae deletion strains, locus YDR502C, strain sam2, stronger effect = lower value 0.992 | S. cerevisiae deletion strains, locus YEL061C, strain CIN8, stronger effect = lower value 0.994 | S. cerevisiae deletion strains, locus YER110C, stronger effect = lower value 0.985 | S. cerevisiae deletion strains, locus YER155C, strain BEM2, stronger effect = lower value 0.951 | S. cerevisiae deletion strains, locus YER167W, strain BCK2, stronger effect = lower value 0.982 | S. cerevisiae deletion strains, locus YGL078C, strain dbp3, stronger effect = lower value 0.989 | S. cerevisiae deletion strains, locus YGL086W, strain mad1, stronger effect = lower value 0.976 | S. cerevisiae deletion strains, locus YGL248W, strain PDE1, stronger effect = lower value 0.982 | S. cerevisiae deletion strains, locus YGR078C, strain PAC10, stronger effect = lower value 1 | S. cerevisiae deletion strains, locus YGR135W, strain pre9, stronger effect = lower value 0.982 | S. cerevisiae deletion strains, locus YGR229C, strain SMI1, stronger effect = lower value 1.05 | S. cerevisiae deletion strains, locus YGR252W, strain gcn5, stronger effect = lower value 0.952 | [1] 0.994 | S. cerevisiae deletion strains, locus YHR079C, strain IRE1 (second series), stronger effect = lower value 0.986 | S. cerevisiae deletion strains, locus YHR094C, strain hxt1, stronger effect = lower value 0.992 | S. cerevisiae deletion strains, locus YHR129C, strain ARP1, stronger effect = lower value 0.987 | S. cerevisiae deletion strains, locus YHR200W, strain rpn10, stronger effect = lower value 0.974 | S. cerevisiae deletion strains, locus YIL066C, strain RNR3, stronger effect = lower value 0.996 | S. cerevisiae deletion strains, locus YIL073C, strain SPO22, stronger effect = lower value 0.946 | S. cerevisiae deletion strains, locus YIL125W, strain kgd1, stronger effect = lower value 0.984 | S. cerevisiae deletion strains, locus YIR030C, strain dcg1, stronger effect = lower value 0.991 | [2] 1 | S. cerevisiae deletion strains, locus YJL134W, strain LCB3, stronger effect = lower value 0.992 | S. cerevisiae deletion strains, locus YJL168C, strain set2, stronger effect = lower value 0.987 | S. cerevisiae deletion strains, locus YJL187C, strain SWE1 (second series), stronger effect = lower value 0.991 | S. cerevisiae deletion strains, locus YJR043C, strain POL32, stronger effect = lower value 0.979 | S. cerevisiae deletion strains, locus YJR075W, strain HOC1, stronger effect = lower value 0.998 | S. cerevisiae deletion strains, locus YKL009W, strain mrt4, stronger effect = lower value 0.965 | S. cerevisiae deletion strains, locus YKL068W, stronger effect = lower value 0.992 | S. cerevisiae deletion strains, locus YKL085W, strain MDH1 (second series), stronger effect = lower value 0.987 | S. cerevisiae deletion strains, locus YKL085W, strain MDH1, stronger effect = lower value 0.987 | S. cerevisiae deletion strains, locus YKL190W, strain CNB1, stronger effect = lower value 0.997 | S. cerevisiae deletion strains, locus YKR001C, strain vps1, stronger effect = lower value 0.976 | S. cerevisiae deletion strains, locus YLR039C, strain RIC1, stronger effect = lower value 0.972 | S. cerevisiae deletion strains, locus YLR058C, strain SHM2, stronger effect = lower value 0.992 | S. cerevisiae deletion strains, locus YLR102C, strain apc9, stronger effect = lower value 0.99 | S. cerevisiae deletion strains, locus YLR262C, strain YPT6, stronger effect = lower value 0.997 | S. cerevisiae deletion strains, locus YLR268W, strain sec22, stronger effect = lower value 0.989 | S. cerevisiae deletion strains, locus YLR330W, strain CHS5, stronger effect = lower value 0.99 | S. cerevisiae deletion strains, locus YLR342W, strain FKS1 (second series), stronger effect = lower value 0.963 | S. cerevisiae deletion strains, locus YLR371W, strain rom2, stronger effect = lower value 0.991 | S. cerevisiae deletion strains, locus YLR418C, strain cdc73, stronger effect = lower value 0.985 | S. cerevisiae deletion strains, locus YML016C, strain PPZ1, stronger effect = lower value 0.985 | S. cerevisiae deletion strains, locus YML032C, strain rad52, stronger effect = lower value 0.978 | S. cerevisiae deletion strains, locus YML124C, strain tub3, stronger effect = lower value 0.989 | S. cerevisiae deletion strains, locus YMR078C, strain ctf18, stronger effect = lower value 0.983 | S. cerevisiae deletion strains, locus YMR223W, strain ubp8, stronger effect = lower value 0.979 | S. cerevisiae deletion strains, locus YMR263W, strain SAP30, stronger effect = lower value 1 | S. cerevisiae deletion strains, locus YMR307W, strain GAS1, stronger effect = lower value 0.991 | S. cerevisiae deletion strains, locus YNL067W, strain RPL9B, stronger effect = lower value 1.01 | S. cerevisiae deletion strains, locus YNL128W, strain TEP1, stronger effect = lower value 1.03 | S. cerevisiae deletion strains, locus YNL153C, strain GIM3, stronger effect = lower value 0.996 | S. cerevisiae deletion strains, locus YNL233W, strain BNI4, stronger effect = lower value 0.989 | S. cerevisiae deletion strains, locus YNL250W, strain rad50, stronger effect = lower value 0.984 | S. cerevisiae deletion strains, locus YNL271C, strain bni1, stronger effect = lower value 0.991 | S. cerevisiae deletion strains, locus YNL298W, strain CLA4, stronger effect = lower value 0.98 | S. cerevisiae deletion strains, locus YNL307C, strain MCK1, stronger effect = lower value 0.981 | S. cerevisiae deletion strains, locus YNL322C, strain KRE1, stronger effect = lower value 0.998 | S. cerevisiae deletion strains, locus YNR052C, strain pop2, stronger effect = lower value 0.987 | S. cerevisiae deletion strains, locus YOL006C, strain TOP1, stronger effect = lower value 0.986 | S. cerevisiae deletion strains, locus YOL012C, strain htz1 0.834 | S. cerevisiae deletion strains, locus YOL147C, strain pex11, stronger effect = lower value 0.986 | S. cerevisiae deletion strains, locus YOR061W, strain CKA2, stronger effect = lower value 0.991 | S. cerevisiae deletion strains, locus YOR069W, strain VPS5, stronger effect = lower value 0.988 | S. cerevisiae deletion strains, locus YOR136W, strain idh2, stronger effect = lower value 0.975 | S. cerevisiae deletion strains, locus YOR144C, strain elg1, stronger effect = lower value 0.986 | S. cerevisiae deletion strains, locus YOR184W, strain ser1, stronger effect = lower value 0.965 | S. cerevisiae deletion strains, locus YOR316C, strain cot1, stronger effect = lower value 0.989 | S. cerevisiae deletion strains, locus YPL055C, strain LGE1, stronger effect = lower value 1.04 | S. cerevisiae deletion strains, locus YPL241C, strain CIN2, stronger effect = lower value 1 | S. cerevisiae deletion strains, locus YPR119W, strain clb2, stronger effect = lower value 0.992 | S. cerevisiae deletion strains, locus YPR141C, strain kar3, stronger effect = lower value 0.988 | S. cerevisiae deletion strains, locus YPR163C, strain tif3, stronger effect = lower value 0.984 | S. cerevisiae deletion strains, locus YPR167C, strain met16, stronger effect = lower value 0.981 | S. cerevisiae deletion strains, strain wtn01, stronger effect = lower value 0.987 | S. cerevisiae strains, strain wild type, stronger effect = lower value 1.02
